MCF10A rerep: induces DNA re-replication in MCF 10a normal breast cells | MCF 10A DNA re-replication, Hoechst nuclear intensity, 48 h | Potency, µM (highest dose often 46.1 µM), for the others: top-dose activity, positive = re-replication, most hits filed as activators | hit rate 2.9% among 350,000; further: potency means the concentration at half of the fitted maximal effect; % of control where 0% means no effect; nearly all actives have a fitted effect of over 50% in size
BCR signal inh: inhibitors of chronic active B-cell receptor signaling. ABC-DLBCL IkBa-CBG/CBR reporter, luminescence ratio, 4 h. AID 493014. hit rate 0.05% among 340,000. Potency, µM (top dose mostly 46.1 µM), inactives show at the top dose activity change, negative = inhibition, actives largely listed as inhibitors; active means well fitted inhibition curve with a large enough effect in the signal ratio, with a control signal flat, not every such curve was filed as active; inconclusive means small, poorly fitted or top-dose-only effect, or effect the other way, or a change in a side signal; the % refers to the signal ratio;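 further: potency means the concentration at half of the fitted maximal effect; plate controls were basal doxycycline-induced cells for no effect and cells given 10 µM MG132 for full effect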
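TMD8 human ABC-DLBCL cells with doxycycline-inducible IκBα–green luciferase fusion and unfused red luciferase, in 0.5% FBS medium; compounds up to 46 uM, 4 h at 37C. Green/red luminescence ratio, filter-overlap corrected, fitted to concentration-response curves.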
Giardia killer: Giardia lamblia killing; hit rate 0.15% among 340,000; AID 540267; activity change, % at 7.66 µM, hits read low; Giardia lamblia trophozoite viability; in the data active means activity change below about -80%; inconclusive means between about -30% and that limit;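 further: parasites exposed to compound for two days anaerobically before the ATP read; on the % scale 0 is the no-effect control and ±100 the full control effect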
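Luminescent ATP signal served as the viability read-out, measured 15-30 min after adding ATP detection reagent to trophozoites that had been incubated with compounds for 48 hrs at 37 deg C anaerobically at 100 cells/well.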
RORg inh: ROR gamma (mouse) transcription inhibition. P51450. Potency, µM (highest dose often 53.6 µM), for the others: at the highest dose activity change, negative = inhibition, hits mostly inhibitors. hit rate 5.4% among 310,000. Drosophila S2 Gal4-RORgamma UAS-luciferase reporter, 20 h; further: potency means the concentration at half of the fitted maximal effect; on the % scale 0 is the no-effect control and ±100 the full control effect; nearly all actives have a fitted effect of over 60% in size
Target sequence (P51450 whole entry, looked up, the tested form may be a part): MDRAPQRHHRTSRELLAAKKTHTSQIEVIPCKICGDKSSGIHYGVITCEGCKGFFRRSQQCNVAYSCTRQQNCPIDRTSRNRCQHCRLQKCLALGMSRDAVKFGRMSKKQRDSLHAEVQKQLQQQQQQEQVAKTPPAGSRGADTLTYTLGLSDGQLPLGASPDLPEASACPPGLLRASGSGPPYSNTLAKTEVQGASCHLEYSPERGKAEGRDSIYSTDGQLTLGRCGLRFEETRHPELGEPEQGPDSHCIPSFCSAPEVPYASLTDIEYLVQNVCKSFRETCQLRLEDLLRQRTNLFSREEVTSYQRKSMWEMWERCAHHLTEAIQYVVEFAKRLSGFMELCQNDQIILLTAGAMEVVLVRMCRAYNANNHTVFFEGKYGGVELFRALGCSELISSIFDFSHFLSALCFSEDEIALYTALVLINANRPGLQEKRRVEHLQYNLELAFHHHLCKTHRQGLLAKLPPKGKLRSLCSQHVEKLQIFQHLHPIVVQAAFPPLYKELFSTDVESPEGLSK
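Read-out: Photinus luciferase luminescence; inhibitors lower reporter signal. Insect Schneider cells with Gal4-ROR gamma fusion under metallothionein promoter, UAS reporter; 700 uM final copper sulfate induction, 20 hr, ambient temperature.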
Gal4-VP16 FLuc: inhibits Gal4-VP16 luciferase reporter, ROR gamma counter-screen. Drosophila S2 Gal4-VP16 UAS-luciferase, luminescence, 20 h. Potency, µM (titrated, usually from 53.6 µM), inactives show at the top dose activity, negative = inhibition, hits mostly inhibitors. hit rate 3.5% among 310,000;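 further: Gal4-VP16 expression switched on by copper sulfate through the metallothionein promoter; potency means the concentration at half of the fitted maximal effect; on the % scale 0 is the no-effect control and ±100 the full control effect; nearly all actives have a fitted effect of over 50% in size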
SW480 rereplic: induces DNA re-replication in SW480 colon adenocarcinoma cells. SW480 DNA re-replication, Hoechst DNA content imaging, 48 h. hit rate 1.8% among 340,000. Potency, µM (titrated, usually from 46.1 µM), without a hit: at the highest dose re-replication activation, actives largely listed as activators; further: potency means the concentration at half of the fitted maximal effect; % of control where 0% means no effect; nearly all actives have a fitted effect of over 55% in size
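Readout is total intensity of Hoechst-stained nuclei, excited at 405 nm and collected at 500-530 nm. Compound treatment lasted 48 hr at 37 C in 5% CO2 before staining.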
* marks the source's active call; other numbers are inactive results; ? = inconclusive; nt = no result given; ! = not confirmed by another sample; [ ] = another dose, or the depositor's remark. Shown are actives, neighbours in structure and some others; about 8.3% of the full set was active somewhere. Unless noted, the call rests on the fitted dose curve; in most records, active means well fitted curve in the direction sought with a large enough effect; inconclusive means small, poorly fitted or top-dose-only effect, or another doubt; inactive means no such curve, though single readings can be large; an effect the other way counts as inactive or inconclusive.

SMILES | MCF10A rerep | BCR signal inh | Giardia killer | RORg inh | Gal4-VP16 FLuc | SW480 rereplic
CC1(c2ccc(OCC#N)cc2)C=C(c2ccc(OCC#N)cc2)n2nc(C(F)(F)F)nc2N1 (centres undefined) | 18.4µM* | ? | -4.0 | ? | -10.8% | ?
Cc1cccc(CN2CCc3c([nH]c4ccccc34)C2CC(C)C)n1 (centres undefined) | 18.4µM* | 0.0% | -3.0 | ? | ? | ?
O=C(Cn1c(=O)c(=O)n(Cc2ccccc2)c2ccc(Cl)cc21)NCC1CCCO1 (centres undefined) | -13.5% | 0.0% | -13.8 | 10.1% | 0.3% | -41.8%
COc1cc(OC)c(N(C)S(=O)(=O)c2cccc(C(=O)NC3=NCCS3)c2)cc1Cl | 5.4% | ? | -26.1 | 10µM* | ? | ?
O=C(CN(c1cccc(Cl)c1)S(=O)(=O)c1ccc(Cl)cc1)NCc1ccccn1 | 10.8% | 2.5% | 11.9 | -19.9% | 17.0% | 22.0%
O=C1C2C(c3ccccc3)=NN(c3ccccc3)C2C(=O)N1c1ccccc1 (centres undefined) | ? | 2.3% | 5.5 | 7.8% | -5.3% | 1.3%
CCOc1ccc(S(=O)(=O)Nc2ccc3c(c2)n(C)c(=O)n3C)cc1 | 14.2% | ? | 22.3 | ? | 0.1µM* | -6.0%
COc1cc(C2=NOC(C(=O)NCc3ccc(F)cc3)C2)cc(OC)c1OC (centres undefined) | 3.26µM* | ? | -5.6 | 1.8% | 1.5% | 0.731µM*
Cc1ccc(C2=CC(C)(c3ccc(C)cc3)Nc3nc(C(F)(F)F)nn32)cc1 (centres undefined) | 5.6% | 8.7% | -11.2 | 11.5% | ? | 0.5%
CCc1ccc2oc(C(=O)N3CCN(c4ccc(OC)cc4)CC3)cc(=O)c2c1 | -10.5% | 0.4% | 5.0 | 0.1% | -1.9% | -3.3%
COCCCn1cnc2oc3nc4ccccc4nc3c2c1=O | 1.5% | 8.8% | 9.7 | ? | 1.26µM* | -10.1%
CC(C)C(=O)NC(=S)Nc1ccc(S(=O)(=O)N(C)Cc2ccccc2)cc1 | ? | nt | -11.5 | 14.1µM* | ? | ?
O=C1C(O)=C(O)C(=O)c2ccccc21 | ? | nt | 18.4 | nt | nt | ?
CCc1c(C(=O)Nc2ncn(Cc3cccc(C)c3)n2)csc1C | 2.6% | 0.3% | 31.8 | 3.98µM* | 12.6µM* | -0.8%
C/C(=N\NC(=O)CCn1nnc2ccccc21)c1cccs1 | -1.3% | 1.1% | 18.3 | ? | ? | -8.4%
O=C1NC(=S)S/C1=C\c1ccc(SCc2ccco2)o1 | -10.2% | ? | 5.1 | -19.8% | ? | -1.7%
CC(=O)N1CCc2c(sc(NC(=O)CCS(=O)(=O)c3ccccc3)c2C(N)=O)C1 | ? | 1.1% | -2.0 | -1.2% | 2.5% | 20.6µM*
COC(=O)CCC(=O)OC1(C)C(=O)C=C2C=C(CCCNC(=O)OC(C)(C)C)OC=C2C1=O (centres undefined) | nt | nt | nt | 0.7% | -11.1% | nt
COc1ccc2c(c1)C(=O)[C@H](O)[C@@H](c1ccc(OC)c(Br)c1)O2 | ? | ? | 6.5 | 7.08µM* | 12.6µM*! | 4.11µM*
Cc1cc(C)nc(N/N=C/c2ccccc2)n1 | 1.9% | ? | -14.8 | ? | 16.9% | -4.7%
COC(=O)CSc1nc2sc3c(c2c(=O)n1-c1ccc(OC)cc1)CCN(C)C3 | -0.1% | 3.8% | -8.2 | 21.3% | -7.3% | 1.3%
Cc1ccc(N=C2NC(=O)/C(=C\c3ccco3)S2)cc1 | -4.7% | 2.4% | -15.7 | 27.7% | ? | nt
Clc1ccc(Oc2cnns2)c(Cl)c1 | 4.7% | 1.5% | -5.7 | 35.0% | 11.0% | -1.0%
Cc1cc(/C=C(\C#N)C(=O)NCCc2c[nH]c3ccccc23)c(C)n1C | 11.1% | ? | 17.7 | ? | -6.1% | 3.8%
CCOC1=C/C(=C/c2c(N)n3nc(-c4ccccc4)sc3nc2=O)C=CC1=O | 25.9µM* | ? | -2.0 | -24.5% | 3.2% | -6.8%
SMILES | MCF10A rerep | BCR signal inh | Giardia killer | RORg inh | Gal4-VP16 FLuc | SW480 rereplic
O=C(N/N=C/c1ccc(O)c(Br)c1)c1cc2c(ccc3ccccc32)o1 | ? | ? | 10.3 | 13.8% | -5.7% | ?
CSc1ncccc1C(=O)Nc1cccc(S(=O)(=O)N2CCCC2)c1 | 8.9% | -8.0% | -2.5 | nt | nt | -0.5%
O=C(Cc1ccccc1)NC(=S)Nc1cccc(C(F)(F)F)c1 | ? | 12.2% | -8.6 | 7.08µM* | 12.6µM* | -4.2%
COc1ccccc1C(=O)NCC(=O)NNC(=O)C1COc2ccccc2O1 (centres undefined) | -1.1% | -20.9% | -5.1 | nt | nt | 0.8%
CC(Sc1nnc(Cc2ccccc2)o1)C(=O)NC1(C#N)CCCCC1 (centres undefined) | 20.9% | 1.1% | 0.5 | nt | nt | -12.2%
CC(=O)c1cnc(N(C)C)s1 | 4.1% | -10.4% | -11.0 | -35.9% | -12.3% | -7.3%[9.22 µM]
Cc1cc(NC(=S)Nc2cccnc2)ccc1Br | 12.6% | ? | -6.9 | 12.6µM* | ? | ?
Oc1ccc(/C=N/n2c(-c3ccccc3)n[nH]c2=S)cc1 | -0.7% | 1.8% | -12.0 | ? | -8.7% | -3.4%
O=C(CCc1ccc(S(=O)(=O)N2CCOCC2)cc1)Nc1ccc2c(c1)OCCO2 | 11.4% | 9.8% | 2.5 | -23.8% | 3.5% | -2.3%
Cc1onc(C(=O)N2CCN(C(c3ccccc3)c3ccccc3)CC2)c1[N+](=O)[O-] | 3.6% | 5.0% | 6.4 | -30.1% | 20.9% | 4.11µM*
CCOC(=O)C1CCC(CN(Cc2c(Cl)cccc2Cl)S(=O)(=O)c2ccc(F)cc2)CC1 (centres undefined) | nt | 6.4% | nt | nt | nt | nt
O=C(N/N=C/c1c[nH]c2ccccc12)c1cc(-c2ccc(-c3ccccc3)cc2)n[nH]1 | 14.6µM* | -10.7% | -20.2 | 5.62µM* | ? | ?
CCC(=O)Nc1cccc(NC(=S)NC(=O)c2cccc(C)c2)c1 | 16.8% | ? | -22.2 | ? | 7.9% | -8.3%
Cc1nc2ccc3nc(NC(=O)C4COc5ccccc5O4)sc3c2s1 (centres undefined) | ? | ? | -7.7 | -0.6% | ? | 12.7%
Oc1cccc(/C=N/NC(=S)Nc2cccnc2)c1O | ? | ? | -12.1 | 4.47µM* | 5.62µM* | ?
COc1cc(/C=C/C(=O)OCC(=O)NCc2ccco2)ccc1OC(F)F | -1.5% | -5.0% | 13.1 | 2.51µM* | 3.98µM* | -7.3%
Cc1ccc(NC2=Nc3ccccc3N3C2=Nc2c(c(C)nn2-c2ccccc2)C3c2ccc(O)c(O)c2)cc1 (centres undefined) | ? | 9.3% | 9.9 | -37.0% | -29.4% | 9.2µM*
O=C(NC(=S)NCCSc1ccccc1)c1cccnc1 | 22.7% | -7.6% | 3.1 | 12.6µM* | ? | -30.3%
CCN(CC)c1ccc(/C=N/n2c(-c3ccccc3Br)n[nH]c2=S)cc1 | -2.7% | -10.8% | 10.0 | 1µM* | -4.5% | 5.2%
CCN1CNC(=S)N(c2cc(C)ccc2C)C1 | 0.8% | 2.0% | -17.9 | ? | -28.5% | -2.2%
CCC(C)C(=O)Nc1cccc(SC)c1 (centres undefined) | nt | ? | nt | -4.7% | -15.7%[10 µM] | nt
Fc1cccc(CCN2C(=S)NC[C@@H]2Cc2ccccc2)c1 | -7.8% | -12.4% | -13.9 | 2.24µM* | 7.08µM* | -16.9%
